# Values joined by “and” are separate entries in the source; they are usually repeats but may differ in a detail not shown here. Equal values may be shown once. This is part of a sample that, as a whole, favours compounds with a hit. Of some 83,000 tested, about 20% had one in any assay.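 Cell lines were cultured in 96-well plates, exposed to a single compound concentration, and assessed for percent growth 48 hours later.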 A number with no mark means an inactive call. Active and inactive are the calls of the source. The calls were made as follows: active = growth percent below 10; inactive = the rest.
# Experiments:
# Experiment in all cases: NCI-60 one-dose screen, 48 h (100 = growth as untreated, 0 = no growth, -100 = all killed)
# NCI-H226 lung = details: 10 µM
# NCI-H322M lung = details: 10 µM
# HOP-62 NSCLC = details: 10 µM
# NCI-H460 lung = details: 10 µM
# A549/ATCC NSCLC = details: 10 µM
# 786-0 renal = details: 10 µM
# DU-145 prostate = details: 10 µM
# SF-268 CNS = details: 10 µM
# SF-295 CNS = details: 10 µM
# SF-539 CNS = details: 10 µM
# HCT-15 colon = details: 10 µM
# SNB-75 CNS = details: 10 µM
# SNB-19 CNS = details: 10 µM
# U251 CNS = details: 10 µM
# PC-3 prostate = details: 10 µM
# EKVX NSCLC = details: 10 µM
# UO-31 renal = details: 10 µM
# ACHN renal = details: 10 µM
# HL-60(TB) leukemia = details: 10 µM unless noted
# CCRF-CEM leukemia = details: 10 µM
SMILES,growth (NCI-H226 lung),growth (NCI-H322M lung),growth (HOP-62 NSCLC),growth (NCI-H460 lung),growth (A549/ATCC NSCLC),growth (786-0 renal),growth (DU-145 prostate),growth (SF-268 CNS),growth (SF-295 CNS),growth (SF-539 CNS),growth (HCT-15 colon),growth (SNB-75 CNS),growth (SNB-19 CNS),growth (U251 CNS),growth (PC-3 prostate),growth (EKVX NSCLC),growth (UO-31 renal),growth (ACHN renal),growth (HL-60(TB) leukemia),growth (CCRF-CEM leukemia)
CC1=C[C@H]2O[C@@H]3C[C@@H](O)[C@](C)([C@@]2(C)CC1)[C@@]31CO1,29.9%,24.9%,15.7%,13.2%,16.2%,24.1%,19.4%,29.3%,27.2%,23.9%,20.8%,28.7%,18.9%,15.4%,31.5%,38.3%,16.7%,22.2%,-20.9% (active),13.8%
N#Cc1c(-n2c(Br)c(Br)c3cc(Br)ccc32)[nH]c2c(Br)cc(Br)cc12,-20.5% (active),0.977% (active),-50.9% (active),-2.03% (active),10.3%,-19.1% (active),17%,9.61% (active),-67% (active),6.25% (active),-27% (active),-9.71% (active),15%,2.86% (active),-8.16% (active),3.62% (active),1.66% (active),1.41% (active),1.07% (active),13.2%
CC1=C2C(=C[C@@](C)(COC(=O)c3ccc(S(=O)(=O)F)cc3)[C@@H]2O)C(=O)[C@](C)(O)C12CC2,-24.4% (active),-5.82% (active),-17.7% (active),-33.3% (active),-11% (active),-37.7% (active),-20.4% (active),-12% (active),-5.19% (active),-67.8% (active),-20.2% (active),-51.6% (active),3.51% (active),1.04% (active),-3.96% (active),-4.53% (active),-21.4% (active),0.0222% (active),,9.59% (active)
CCCCCCCCCC(=O)N[C@@](C)(CC)C(=O)N1CCC[C@H]1C(=O)N[C@@H](CC(C)C)C(=O)N[C@@](C)(CC)C(=O)N[C@@H](CCC(N)=O)C(=O)N[C@H](CCC(N)=O)C(=O)NC(C)(C)C(=O)NC(C)(C)C(=O)N[C@@H](CCC(N)=O)C(=O)N[C@H](CC(C)C)C(=O)N[C@H](CO)CC(C)C,-71.9% (active) and -72.7% (active),-94.9% (active) and -60.9% (active),-74.3% (active) and -67.3% (active),-77.3% (active) and -76.8% (active),-48.6% (active) and -38% (active),-78.5% (active) and -80.4% (active),-99.1% (active) and -81.9% (active),-80.5% (active) and -64.9% (active),-91.7% (active) and -90.9% (active),-97.2% (active) and -100% (active),-77.8% (active) and -78.1% (active),-90.8% (active) and -96.3% (active),-93.9% (active) and -99.6% (active),-75.9% (active) and -77.1% (active),-87.2% (active) and -63.7% (active),-86.7% (active) and -89.1% (active),-96.4% (active) and -89.3% (active),-93% (active) and -98.4% (active),-61.8% (active) and -23.6% (active),-38.9% (active) and -40.9% (active)
COc1cccc2c1cc([N+](=O)[O-])c1c(C(=O)O)cc3c(c12)OCO3,104%,115%,113%,105%,100%,109%,112%,108%,101%,106%,99.9%,96.2%,102%,103%,95.6%,97%,85.1%,101%,105%,96.6%
CC1=C2C(=O)[C@](C)(CO)C=C2C(=O)[C@](C)(O)C12CC2,74.7%,61.6%,22%,5.34% (active),13.2%,5.58% (active),7.23% (active),10.5%,6.45% (active),4.6% (active),-9.55% (active),38.9%,60.2%,8.4% (active),21.6%,64.7%,-20.7% (active),-21.9% (active),-21.6% (active),13.9%
CC1=C[C@H]2O[C@@H]3C[C@H]4OC(=O)/C=C\C=C\[C@H]([C@@H](C)O)OCC/C(C)=C/C(=O)OC[C@@]2(CC1)[C@]4(C)[C@]31CO1,-50.5% (active),-19% (active),-42.9% (active),-7.38% (active),-25.6% (active),-43.6% (active),-17.5% (active),-1.73% (active),-37.5% (active),-39.2% (active),-18.6% (active),-50.1% (active),-6.9% (active),-17.3% (active),-23.9% (active),-25.1% (active),-29.4% (active),-16.1% (active),-44.9% (active),-11.5% (active)
CN1C(=O)[C@]23SSC1(C)C(=O)N2[C@H]1Nc2ccccc2C1([C@@]12c4ccccc4N[C@@H]1N1C(=O)C4(C)SS[C@]1(C(=O)N4C)[C@H]2O)[C@@H]3O (some centres undefined),-96.6% (active),-74.2% (active),-91% (active),-87.4% (active),-86.9% (active),-99.1% (active),-94.1% (active),-86.5% (active),-80.2% (active),-91.3% (active),-45.4% (active),-85.8% (active),-99.4% (active),-97.5% (active),-79.9% (active),-97.4% (active),-100% (active),-98.8% (active),-19.4% (active),1.4% (active)
CCC(C)[C@H]1C(=O)O[C@H](C(C)C)C(=O)N(C)[C@@H](C(C)C)C(=O)O[C@H](C(C)C)C(=O)N(C)[C@@H](C(C)C)C(=O)O[C@H](C(C)C)C(=O)N1C (some centres undefined),21.2%,14.3%,15%,7.94% (active),14.5%,20.9%,26.9%,21.9%,9.15% (active),19.1%,14.6%,2.63% (active),21.6%,13.5%,12.2%,24%,-10.8% (active),9.28% (active),-48.8% (active),7.02% (active)
C[C@@H]1C[C@H]2C(=O)O[C@@H](C)C(NC(=O)[C@H](Cc3cc(F)cc(F)c3)NC(=O)Nc3ccc(OS(=O)(=O)F)cc3)C(=O)N3CCC[C@H]3C(=O)N3CCO[C@H](C)[C@H]3C(=O)N[C@@H](CO)C(=O)N2C1 (some centres undefined),-3.99% (active),54%,33%,17%,31%,42.7%,28%,33.2%,11.4%,39.5%,82.9%,34.4%,24.2%,29.6%,19.9%,34%,88.7%,93.5%,13.3%,34.1%
C/C=C\C(=O)O[C@@H]1CC2O[C@@H]3C=C(C)C(=O)C[C@]3(C)[C@]1(C)[C@]21CO1,-20.5% (active),-11% (active),-32.6% (active),0.808% (active),-5.19% (active),-20.2% (active),-15.1% (active),0.463% (active),-18.2% (active),-31.9% (active),-5% (active),-14.8% (active),-10.5% (active),-11% (active),-2.85% (active),-2.36% (active),-12.4% (active),-28.6% (active),-47.3% (active),-12.8% (active)
CC1=C2C(=C[C@@](C)(C=O)[C@@H]2O)C(=O)[C@](C)(O)C12CC2,46.1%,26.5%,8.06% (active),5.09% (active),8.13% (active),5.21% (active),9.15% (active),12.2%,3.31% (active),-10.7% (active),6.02% (active),-3.53% (active),20.7%,4.74% (active),6.53% (active),15%,-13.3% (active),-18.5% (active),-12% (active),22.6%
CC(=O)O[C@@H]1[C@@H]2O[C@H]2[C@@](C)(O)C(=O)[C@@H](C)C/C=C/[C@H]2[C@@H]3O[C@]3(C)[C@@H](C)C3[C@H](Cc4ccccc4)NC(=O)[C@@]312 (some centres undefined),65.7%,92.5%,5.72% (active),28.5%,25.1%,24.3%,50.2%,26.5%,65.4%,51.5%,54.1%,-12.9% (active),55.1%,43.1%,72.3%,39.1%,24.8%,40.4%,58.2%,44.2%

# From PubChem BioAssay (NCI)
